PI4K2A inh: qHTS for small molecular inhibitors of PI4K2A; Phosphatidylinositol 4-kinase type 2-alpha (Homo sapiens), Q9BTU6; purified PI4K2A, ADP-Glo luminescence, 1 h; stronger effect = lower value; activity change, negative = inhibition, % at 76.9 µM; actives 0.13% (n = 420,000); AID 1346378, 2018; in the data active = activity change below about -50%; inconclusive = mostly about -30% to -49%;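 note: -100% = wells without enzyme as full effect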
Target sequence (Q9BTU6 whole entry, looked up): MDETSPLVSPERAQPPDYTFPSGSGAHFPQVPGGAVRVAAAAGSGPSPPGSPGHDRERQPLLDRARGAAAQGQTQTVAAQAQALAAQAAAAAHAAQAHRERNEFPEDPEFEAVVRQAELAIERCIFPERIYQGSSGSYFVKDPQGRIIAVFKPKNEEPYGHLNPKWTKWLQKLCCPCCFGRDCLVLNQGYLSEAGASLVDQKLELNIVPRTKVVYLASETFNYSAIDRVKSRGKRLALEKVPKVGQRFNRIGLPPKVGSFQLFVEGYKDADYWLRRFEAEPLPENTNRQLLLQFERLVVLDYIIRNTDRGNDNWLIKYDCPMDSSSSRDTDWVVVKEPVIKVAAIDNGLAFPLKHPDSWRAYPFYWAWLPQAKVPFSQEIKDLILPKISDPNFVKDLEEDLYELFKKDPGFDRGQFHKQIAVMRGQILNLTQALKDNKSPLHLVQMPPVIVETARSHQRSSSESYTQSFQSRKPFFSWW
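PI4K2A activity was measured by ADP-Glo luminescence: enzyme (4 ug/mL stock) and phosphatidylinositol (1.2 mM stock) in Tris pH 7.5/MgCl2/EGTA/Triton X-100 buffer were reacted with ATP (300 microM stock) for one hour at ambient temperature.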
Six1-Eya2 blk: qHTS Assay for Inhibitors of the Six1/Eya2 Interaction | actives 0.56% (n = 360,000) | activity change, % (concentration not given with the values) | AlphaScreen GST-Six1/His-Eya2 binding, biochemical; stronger effect = lower value | Homeobox protein SIX1 (Homo sapiens) + Protein phosphatase EYA2 (Homo sapiens), … | AID 651725, 2012
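GST-Six1 + His-Eya2 (5X stock: 250/500 nM); Tris pH 8.0, 300 mM NaCl, 0.05% BSA, 0.02% Tween 20; GSH donor/Ni acceptor beads; 1 h 37 °C dark; AlphaScreen readout.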
PI5P4Ka inh: qHTS for Inhibitors of phosphatidylinositol 5-phosphate 4-kinase (PI5P4K) | max response, % | Phosphatidylinositol 5-phosphate 4-kinase type-2 alpha (Homo sapiens), P48426 | actives 1.2% (n = 330,000) | PI5P4Kalpha enzyme, ADP-Glo luminescence, 60 min; stronger effect = lower value; active = max response of -50% or lower; inconclusive = between -30% and -50%; inactive = -30% or higher; note: value at the top dose of about 77 µM
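qHTS, 1536-well: enzyme/substrate mix, compound by pin tool, 5 microM ATP final; RT 60 min; ADP-Glo reagents 1 (45 min) then 2 (30 min); luminescence.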
CtBP-E1A inh: qHTS Assay for Inhibitors of the CtBP/E1A Interaction; activity change, % (no concentration beside the values); CtBP / adenovirus E1A interaction (AlphaScreen); actives 0.49% (n = 340,000); AID 651724, 2012; AlphaScreen GST-E1A/His-CtBP binding, 1536-well; stronger effect = lower value
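In 5 uL wells, 23 nL compound meets equimolar GST-E1A and His-CtBP (5X stock 125 nM each) for 2 h, 37 °C. Beads (5X, 50 ug/mL) then 1 h, 37 °C, dark.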
Akt phos inh: HTS Assay for Inhibitors of Akt Phophorylation: Primary Screen | actives 0.32% (n = 360,000) | activity change, % for hits at 50 µM | Neuro2A IGF-stimulated pAkt S473 HTRF, 20 min; stronger effect = lower value; in the data active = activity change below about -80%; inconclusive = mostly about -51% to -80%
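Single-point screen (50 µM final compound) in Neuro2A cells stimulated 20 min with 6 nM IGF at 37 deg C. After lysis, Ser473-phosphorylated Akt read by HTRF (ex 330 nm, em 615/665 nm) as the 665/615 ratio.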
* = called active by the depositor. A selection: hits, their analogues and other compounds. The true share with any hit is near 1.8%. Cut-off read from the data, not from the text of the source, unless noted: active = activity change below about -65%; inconclusive = mostly about -30% to -63%; inactive = weaker than that. Unless noted, % is set by controls: 0 for no effect and ±100 for the full control effect.

`COc1ccc(NC(C)=O)c([N+](=O)[O-])c1[N+](=O)[O-]` gave PI4K2A inh -1, Six1-Eya2 blk 7, PI5P4Ka inh -2, CtBP-E1A inh 1 and Akt phos inh inactive.
`C=CCc1cccc(/C=N/NC(=O)C[n+]2ccccc2)c1O` gave PI4K2A inh -3, Six1-Eya2 blk -89*, PI5P4Ka inh 9, CtBP-E1A inh -91* and Akt phos inh inactive.
For O=C(O)CCn1nnc(-c2cccs2)n1 the results were PI4K2A inh 4, Six1-Eya2 blk 2, CtBP-E1A inh 5 and Akt phos inh inactive.
For CC(=O)Nc1ccc(C=NNc2ccc(S(=O)(=O)Nc3ccccc3C(=O)O)cc2[N+](=O)[O-])cc1 the results were PI4K2A inh -3, Six1-Eya2 blk -22, PI5P4Ka inh -92*, CtBP-E1A inh inconclusive and Akt phos inh inactive.
Cc1ccc(C(=O)O/N=C(\N)c2ccccn2)cc1 was read as PI4K2A inh -86*, Six1-Eya2 blk 5, PI5P4Ka inh -55*, CtBP-E1A inh 4 and Akt phos inh inactive.
For CCOC(=O)CSC1=NC(=O)/C(=C/c2ccc(Br)cc2)S1 the results were PI4K2A inh 3, Six1-Eya2 blk 1, PI5P4Ka inh -55*, CtBP-E1A inh -7 and Akt phos inh inactive.
For CCCCn1c(=O)[nH]c(=O)c2c1nc(Cn1ncc(Cl)c(Cl)c1=O)n2CCC the results were PI4K2A inh -16, Six1-Eya2 blk -13, PI5P4Ka inh -52*, CtBP-E1A inh 3 and Akt phos inh inactive.
`C/C=C\C=C/C(=O)Nc1cccc(C2=NOC3(C2)C[C@@H](C(N)=O)N(C(=O)/C=C/C=C\C)C3)c1` (stereo partly specified) gave PI4K2A inh inconclusive, Six1-Eya2 blk -28, PI5P4Ka inh -94*, CtBP-E1A inh 3 and Akt phos inh inactive.
Screening CCOC(=O)CSc1nnc([C@@H](NC(=O)OC(C)(C)C)C(C)C)o1 returned PI4K2A inh 4, Six1-Eya2 blk 28, PI5P4Ka inh 6, CtBP-E1A inh 0 and Akt phos inh inactive.
`NC(=S)Nc1cccc(-c2n[nH]c(=S)o2)c1` gave PI4K2A inh -6, Six1-Eya2 blk 25, PI5P4Ka inh -25, CtBP-E1A inh -22 and Akt phos inh inactive.
CC(=O)OCC1=C(C(=O)OC(C)(C)C)N2C(=O)[C@@H](NC(=O)Cc3ccccc3)[C@H]2SC1 was read as PI4K2A inh -5, Six1-Eya2 blk -7, PI5P4Ka inh -51*, CtBP-E1A inh -1 and Akt phos inh inactive.
Screening O=C(CC1C(=O)NCCN1CC1CCCCC1)NCc1ccc(F)cc1F (stereo unspecified) returned PI4K2A inh -7, Six1-Eya2 blk -2, PI5P4Ka inh 1, CtBP-E1A inh -5 and Akt phos inh inactive.
Screening COC(=O)c1ccc(C)c(NC(=O)CSc2sc3c(O)cc(=O)[nH]c3c2C#N)c1 returned PI4K2A inh -18, Six1-Eya2 blk -22, PI5P4Ka inh -64*, CtBP-E1A inh -6 and Akt phos inh inactive.
`O=C1c2ccccc2C(=O)c2c1cccc2N1CCOCC1` gave PI4K2A inh -5, Six1-Eya2 blk -78*, PI5P4Ka inh 1, CtBP-E1A inh -72* and Akt phos inh inactive.
Screening N/C(Cc1ccc([N+](=O)[O-])cc1)=N\OC(=O)COc1cccc2ccccc12 returned PI4K2A inh 0, Six1-Eya2 blk -10, CtBP-E1A inh -8 and Akt phos inh inactive.
Screening Cc1cc(C)cc(NC(=O)CN(C)S(=O)(=O)c2cnc[nH]2)c1 returned PI4K2A inh -5, Six1-Eya2 blk 7, PI5P4Ka inh -3, CtBP-E1A inh 0 and Akt phos inh -116%*.
Cc1ccc(NC(=O)CN(C)C(=O)CSc2ccc3c(c2)OCCO3)cc1 was read as PI4K2A inh 5, Six1-Eya2 blk -1, PI5P4Ka inh 0, CtBP-E1A inh 4 and Akt phos inh inactive.
For CC(=O)NC(C)c1cc(Cl)c2cccnc2c1O (stereo unspecified) the results were PI4K2A inh -6.
NC(=O)CC(NSc1ccccc1[N+](=O)[O-])C(=O)O (stereo unspecified) was read as PI4K2A inh -8, Six1-Eya2 blk 1, PI5P4Ka inh -57*, CtBP-E1A inh 0 and Akt phos inh inactive.
Screening CCn1c(CSc2nc3ccccc3s2)nnc1SCC(=O)c1ccc2c(c1)OCCO2 returned PI4K2A inh 3, Six1-Eya2 blk -3, PI5P4Ka inh -2, CtBP-E1A inh -14 and Akt phos inh -108%*.
COc1ccc(OC)c(N/C=C/C(=O)c2ccccc2)c1 was read as PI4K2A inh -52*, Six1-Eya2 blk -9, PI5P4Ka inh -17, CtBP-E1A inh -10 and Akt phos inh inactive.
`O=C(NC(=S)NNC(=O)c1ccccc1O)c1cccc([N+](=O)[O-])c1` gave PI4K2A inh 3, Six1-Eya2 blk -77*, PI5P4Ka inh -4, CtBP-E1A inh -90* and Akt phos inh inactive.
For CN(C)c1ccc(N/C=C/C(=O)c2ccccc2)cc1 the results were PI4K2A inh inconclusive, Six1-Eya2 blk -30, CtBP-E1A inh inconclusive and Akt phos inh inactive.
For CCCCNc1c([N+](=O)[O-])cc(C(=O)O)cc1[N+](=O)[O-] the results were PI4K2A inh 4, Six1-Eya2 blk 6, PI5P4Ka inh 2, CtBP-E1A inh -14 and Akt phos inh inactive.
For COc1ccc(CCNC(=O)CSCc2ccc(Cl)cc2)cc1OC the results were PI4K2A inh -1, Six1-Eya2 blk 2, PI5P4Ka inh 7, CtBP-E1A inh 6 and Akt phos inh inactive.
For O=C1C(Nc2cccc(O)c2)=C(N2CCCCC2)C(=O)c2ccccc21 the results were PI4K2A inh -23, Six1-Eya2 blk -71*, CtBP-E1A inh 6 and Akt phos inh inactive.
`CCOc1ccc(C2C(C#N)=C(N)SC(N)=C2C#N)cc1OCC` gave PI4K2A inh -5, Six1-Eya2 blk -4, PI5P4Ka inh -51*, CtBP-E1A inh -2 and Akt phos inh inactive.
O=C(Nc1cc(Br)c(O)c(Br)c1)c1cccc(NC(=O)c2ccco2)c1 was read as PI4K2A inh -10, Six1-Eya2 blk -23, PI5P4Ka inh -30, CtBP-E1A inh inconclusive and Akt phos inh inactive.
Screening O=C(OCCOCCN=C1NS(=O)(=O)c2ccccc21)c1ccncc1 returned PI4K2A inh 7, Six1-Eya2 blk -5, PI5P4Ka inh 27, CtBP-E1A inh -2 and Akt phos inh -107%*.
Screening S=c1[nH]nc(Nc2ccc(Cl)cc2)s1 returned PI4K2A inh -4, Six1-Eya2 blk -4, PI5P4Ka inh -73* and Akt phos inh inactive.

Screening data as filed in PubChem.
